According to PubChem BioAssay (NCI):
The panel holds about 79,000 compounds, 15% with a hit somewhere; the sample as a whole holds those more often. Calls of active or inactive are those of the source. Cut-off read from the data, not from the text of the source: active = growth inhibition above about 70%; inactive = the rest.

Columns and labels:
[1] = NCI Yeast Anticancer Drug Screen. Data for the rad52 strain (AID 147);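 note: 0% = growth of vehicle-treated control cultures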; conditions: S. cerevisiae rad52 mutant growth inhibition, active compounds read high
In short: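 DNA repair-defective yeast; compound exposure; growth scored against vehicle controls.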

[2] = NCI Yeast Anticancer Drug Screen. Data for the wt1 strain (AID 149);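 note: 0% = growth of vehicle-treated wt1 cultures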; conditions: S. cerevisiae wt1 strain (SPY 50644) growth inhibition, active compounds read high
In short: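 Compounds are added to wt1 yeast cultures. Growth is then measured. Inhibition is expressed relative to vehicle-treated controls.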

[3] = NCI Yeast Anticancer Drug Screen. Data for the rad50EPP+ strain (AID 151);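 note: 0% = growth of vehicle-treated control cultures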; conditions: S. cerevisiae rad50 mutant strain, active compounds read high
In short: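 rad50EPP+ yeast treated with test compounds. Readout: growth vs vehicle control.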

[4] = NCI Yeast Anticancer Drug Screen. Data for the mgt1 strain (AID 153); conditions: S. cerevisiae mgt1 mutant growth inhibition, active compounds read high
In short: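 Growth inhibition relative to vehicle controls was scored for the mgt1 yeast strain after compound exposure.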

[5] = NCI Yeast Anticancer Drug Screen. Data for the rad50 strain (AID 155);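 note: 0% = growth of vehicle-only cultures of the same strain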; conditions: S. cerevisiae rad50 strain growth inhibition, active compounds read high
In short: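 Inhibition values express reduced yeast growth in compound-treated cultures relative to vehicle-treated controls.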

[6] = NCI Yeast Anticancer Drug Screen. Data for the mec2-1 strain (AID 157); conditions: S. cerevisiae mec2-1 strain, active compounds read high
In short: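 Growth inhibition is read against vehicle-treated controls after compound exposure of the mec2-1 yeast strain, which is defective in DNA damage repair or cell cycle control.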

[7] = NCI Yeast Anticancer Drug Screen. Data for the sgs1 mgt1 strain (AID 161);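 note: 0% = growth of cultures given vehicle only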; conditions: S. cerevisiae sgs1 mgt1 strain, active compounds read high
In short: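 Percent growth inhibition was derived by comparing compound-exposed mutant yeast with vehicle-exposed cultures. The strain carries alterations in DNA damage repair.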

[8] = NCI Yeast Anticancer Drug Screen. Data for the CLN2oe strain (AID 163);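 note: 0% = growth of vehicle-only control cultures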; conditions: S. cerevisiae CLN2oe strain, active compounds read high
In short: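 Compound-treated yeast; growth vs vehicle ctrl = % inhibition. Genetically altered strain (cell-cycle control).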

[9] = NCI Yeast Anticancer Drug Screen. Data for the cln2 rad14 strain (AID 165);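 note: 0% = growth equal to vehicle treated cultures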; conditions: S. cerevisiae cln2 rad14 strain, active compounds read high
In short: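 Growth inhibition, relative to vehicle-treated controls, is the read-out. The test organism is a yeast strain with defined genetic alterations, cln2 rad14.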

[10] = NCI Yeast Anticancer Drug Screen. Data for the bub3 strain (AID 167); conditions: S. cerevisiae bub3 mutant strain, active compounds read high
In short: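 Steps: expose the mutant yeast strain to compound; grow alongside vehicle-treated cultures; measure growth; express inhibition against the vehicle cultures.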

[11] = NCI Yeast Anticancer Drug Screen. Data for the wt2 strain (AID 169);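 note: 0% = growth of vehicle-treated yeast cultures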; conditions: S. cerevisiae wt2 strain growth inhibition, active compounds read high
In short: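 Compound exposure of yeast; growth compared with vehicle controls; inhibition reported.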

[12] = NCI Yeast Anticancer Drug Screen. Data for the mlh1 strain (AID 171);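 note: 0% = growth of vehicle-treated control cultures of the same strain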; conditions: S. cerevisiae mlh1 strain growth inhibition, active compounds read high
In short: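 Compounds are applied to a genetically altered yeast strain, and its growth is compared with that of vehicle-treated cultures to give percent inhibition.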

[13] = NCI Yeast Anticancer Drug Screen. Data for the sgs1 strain (AID 173);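 note: 0% = growth of vehicle-only control cultures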; conditions: S. cerevisiae sgs1 mutant, active compounds read high
In short: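 Compounds applied to genetically altered yeast; growth compared with vehicle-treated cultures to give % inhibition.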

[14] = NCI Yeast Anticancer Drug Screen. Data for the mlh1 rad18 strain (AID 175); conditions: S. cerevisiae mlh1 rad18 strain growth inhibition, active compounds read high
In short: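 Cells of a genetically altered yeast strain, deficient in DNA damage repair, were treated with compound. Their growth was then compared with that of vehicle-treated cultures to give inhibition.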

[15] = NCI Yeast Anticancer Drug Screen. Data for the rad18 strain (AID 177); conditions: S. cerevisiae rad18 mutant growth inhibition, active compounds read high
In short: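 Compounds are applied to a repair-deficient yeast strain, and growth is compared with that of vehicle-treated cultures to give percent inhibition.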

[16] = at 5.0 µM (retest, dose inferred, filed as 0.5)
[17] = at 50.0 µM (retest, dose inferred, filed as 5.0)

Measured: growth inhibition

O=C(O)/C=C\C(=O)Nc1ccc2c(c1)Cc1cc(Cl)ccc1-2
active: [3]; at 100.0 µM 81% | [9]; at 50.0 µM 80.3% | [15]; at 100.0 µM 80%
inactive: [1]; at 1.2 µM -3% | [1]; at 3.7 µM -3% | [1]; at 11.0 µM -3% | [1]; at 33.0 µM 2% | [1]; at 100.0 µM 19% | [2]; at 1.2 µM -3% | [2]; at 3.7 µM -3% | [2]; at 11.0 µM -6% | [2]; at 33.0 µM -5% | [2]; at 100.0 µM 0% | [3]; at 1.2 µM -3% | [3]; at 3.7 µM 8% | [3]; at 11.0 µM 14% | [3]; at 33.0 µM 28% | [4]; at 1.2 µM -3% | [4]; at 3.7 µM -5% | [4]; at 11.0 µM -1% | [4]; at 33.0 µM -4% | [4]; at 100.0 µM 22% | [5]; at 1.2 µM -3% | [5]; at 3.7 µM -4% | [5]; [16] 12% | [5]; at 11.0 µM -2% | [5]; at 33.0 µM 1% | [5]; [17] 7% | [5]; at 50.0 µM -6.3% | [5]; at 100.0 µM 19% | [6]; at 1.2 µM -4% | [6]; at 3.7 µM -1% | [6]; [16] -1% | [6]; at 11.0 µM -2% | [6]; at 33.0 µM 1% | [6]; [17] -4% | [6]; at 50.0 µM 1.65% | [6]; at 100.0 µM 10% | [7]; [16] -1% | [7]; [17] 33% | [7]; at 50.0 µM 34.1% | [8]; at 1.2 µM -4% | [8]; at 3.7 µM -7% | [8]; at 11.0 µM -11% | [8]; at 33.0 µM -13% | [8]; at 100.0 µM -3% | [9]; [16] -5% | [9]; [17] 15% | [10]; at 1.2 µM -4% | [10]; at 3.7 µM -5% | [10]; [16] -4% | [10]; at 11.0 µM -7% | [10]; at 33.0 µM -7% | [10]; [17] -7% | [10]; at 50.0 µM 11.9% | [10]; at 100.0 µM -1% | [11]; at 1.2 µM -3% | [11]; at 3.7 µM -3% | [11]; at 11.0 µM -5% | [11]; at 33.0 µM -3% | [11]; at 100.0 µM 11% | [12]; at 1.2 µM -2% | [12]; at 3.7 µM -1% | [12]; at 11.0 µM 1% | [12]; at 33.0 µM 4% | [12]; at 100.0 µM 27% | [13]; at 1.2 µM -2% | [13]; at 3.7 µM 0% | [13]; at 11.0 µM 4% | [13]; at 33.0 µM 10% | [13]; at 100.0 µM 50% | [14]; [16] 2% | [14]; [17] 59% | [14]; at 50.0 µM 54.1% | [15]; at 1.2 µM 0% | [15]; at 3.7 µM 5% | [15]; at 11.0 µM 18% | [15]; at 33.0 µM 34%
